Data as given in ChEMBL document CHEMBL3988442, “University of Dundee, Small-Polar-MMV Screening Library” (2021).
For some of these results: Results with a measured potency or affinity are listed apart.

What was measured:
Design in all cases: scale not given: direction of the effect not stated beside the values
[1] = target: Protein translocase subunit SecA (Escherichia coli (strain K12)) (UniProt P10408); assay: Assay to Identify E. coli SecA ATPase Inhibitors; type: functional; conditions: 30 µM
[2] = target: T1, Ubiquitin-activating enzyme e1, putative (Leishmania donovani (strain BPK282A1)) (UniProt E9BSI1); assay: Leishmania donovani Ubiquitin Activating Enzyme (LdE1); type: functional; conditions: 30 µM
T1 sequence (whole entry): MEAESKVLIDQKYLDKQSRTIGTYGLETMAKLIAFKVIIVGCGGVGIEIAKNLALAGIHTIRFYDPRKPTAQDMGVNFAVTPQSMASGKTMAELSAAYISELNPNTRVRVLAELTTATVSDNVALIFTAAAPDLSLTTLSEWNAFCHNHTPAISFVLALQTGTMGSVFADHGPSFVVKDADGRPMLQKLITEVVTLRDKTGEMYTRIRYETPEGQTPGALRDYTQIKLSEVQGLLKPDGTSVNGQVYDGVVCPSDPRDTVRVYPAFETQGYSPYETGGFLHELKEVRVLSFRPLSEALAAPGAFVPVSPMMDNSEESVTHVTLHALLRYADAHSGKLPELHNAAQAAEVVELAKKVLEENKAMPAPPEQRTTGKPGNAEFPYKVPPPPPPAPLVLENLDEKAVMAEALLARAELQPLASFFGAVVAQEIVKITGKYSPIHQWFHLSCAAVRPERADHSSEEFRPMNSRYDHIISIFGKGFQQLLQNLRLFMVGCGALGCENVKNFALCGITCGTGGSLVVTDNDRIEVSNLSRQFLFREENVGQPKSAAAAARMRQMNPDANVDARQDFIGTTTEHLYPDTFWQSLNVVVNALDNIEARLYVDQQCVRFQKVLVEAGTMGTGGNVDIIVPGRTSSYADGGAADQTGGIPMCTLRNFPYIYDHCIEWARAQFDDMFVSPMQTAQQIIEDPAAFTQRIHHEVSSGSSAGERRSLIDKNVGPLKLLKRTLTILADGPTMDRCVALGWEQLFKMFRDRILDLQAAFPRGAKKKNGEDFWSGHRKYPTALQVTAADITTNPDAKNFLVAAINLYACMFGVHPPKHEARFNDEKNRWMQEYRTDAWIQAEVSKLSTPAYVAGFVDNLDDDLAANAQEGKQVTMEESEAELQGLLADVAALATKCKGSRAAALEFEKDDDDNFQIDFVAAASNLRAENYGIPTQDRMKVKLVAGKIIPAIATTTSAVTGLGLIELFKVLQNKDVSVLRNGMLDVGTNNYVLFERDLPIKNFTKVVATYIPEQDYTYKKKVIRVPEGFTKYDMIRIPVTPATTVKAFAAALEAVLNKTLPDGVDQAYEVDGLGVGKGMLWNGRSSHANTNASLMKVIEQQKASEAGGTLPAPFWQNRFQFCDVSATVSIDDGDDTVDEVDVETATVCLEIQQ

[3] = target: AMP-activated protein kinase, AMPK (Homo sapiens) (UniProt P54646+O43741+P54619+Q9UGJ0+Q9Y478+Q13131+Q9UGI9); assay: AMP-dependent Kinase enzyme assay. An in vitro enzyme assay that detects ADP turnover that is directly proportional to AMPK activity. This uses naive AMPK that is activated during the assay with MK-8722; type: functional; conditions: 30 µM
[4] = target: Sialic acid-binding Ig-like lectin 9 (Homo sapiens) (UniProt Q9Y336); assay: Hs-Siglec9 ALPHAscreen SOP 20170721; conditions: 10 µM
Trypanosoma cruzi = assay: Trypanosoma cruzi phosphomannomutase and mannose-1-phosphate guanylyltransferase assay; type: functional; conditions: 10 µM
[5] = target: T2, Arginase-2, mitochondrial (Homo sapiens) (UniProt P78540); assay: in vitro enzyme assay to detect the production of urea directly proportional to the activity of Arginase II; type: functional; conditions: 33.3 µM; also: in the data most compounds retested in dose-response had high values
T2 sequence (whole entry): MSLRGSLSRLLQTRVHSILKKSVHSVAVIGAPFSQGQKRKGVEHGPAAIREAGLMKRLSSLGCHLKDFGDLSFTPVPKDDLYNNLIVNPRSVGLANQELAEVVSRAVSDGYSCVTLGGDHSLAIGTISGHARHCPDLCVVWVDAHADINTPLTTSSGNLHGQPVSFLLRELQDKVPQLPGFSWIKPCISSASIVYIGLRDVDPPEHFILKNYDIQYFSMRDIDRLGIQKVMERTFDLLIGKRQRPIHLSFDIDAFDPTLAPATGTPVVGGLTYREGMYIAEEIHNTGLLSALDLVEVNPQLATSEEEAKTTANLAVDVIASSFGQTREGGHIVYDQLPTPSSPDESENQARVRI

[6] = target: T3, Proteasome subunit beta (Trypanosoma cruzi) (UniProt O96673); assay: Trypanosoma cruzi proteasome chymotrypsin-like activity (TcProtChymo) assay.; also: in the data most compounds retested in dose-response had high values; type: functional; conditions: 9.37 µM
T3 sequence (whole entry): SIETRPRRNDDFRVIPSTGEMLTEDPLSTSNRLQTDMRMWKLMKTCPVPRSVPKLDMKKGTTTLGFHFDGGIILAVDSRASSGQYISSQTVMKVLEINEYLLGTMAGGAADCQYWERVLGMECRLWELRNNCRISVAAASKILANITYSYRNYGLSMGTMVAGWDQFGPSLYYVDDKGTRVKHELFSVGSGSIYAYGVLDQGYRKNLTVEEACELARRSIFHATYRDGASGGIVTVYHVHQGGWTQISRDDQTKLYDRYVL

Homo sapiens = organism: Homo sapiens; assay: To identify inhibition of the IFN signalling (Jak-Stat) pathway via expression of an eGFP reporter gene under the control of an IFN-stimulated response element (ISRE) containing MxA promoter.; type: functional; conditions: 30 µM
[7] = target: T4, Tyrosyl-tRNA synthetase, putative (Trypanosoma cruzi (strain CL Brener)) (UniProt Q4DSP6); assay: Trypanosoma cruzi tyrosyl tRNA synthetase (TcYRS) _High Tyrosine SOP; type: functional; conditions: 30 µM; also: in the data most compounds retested in dose-response had high values
T4 sequence (whole entry): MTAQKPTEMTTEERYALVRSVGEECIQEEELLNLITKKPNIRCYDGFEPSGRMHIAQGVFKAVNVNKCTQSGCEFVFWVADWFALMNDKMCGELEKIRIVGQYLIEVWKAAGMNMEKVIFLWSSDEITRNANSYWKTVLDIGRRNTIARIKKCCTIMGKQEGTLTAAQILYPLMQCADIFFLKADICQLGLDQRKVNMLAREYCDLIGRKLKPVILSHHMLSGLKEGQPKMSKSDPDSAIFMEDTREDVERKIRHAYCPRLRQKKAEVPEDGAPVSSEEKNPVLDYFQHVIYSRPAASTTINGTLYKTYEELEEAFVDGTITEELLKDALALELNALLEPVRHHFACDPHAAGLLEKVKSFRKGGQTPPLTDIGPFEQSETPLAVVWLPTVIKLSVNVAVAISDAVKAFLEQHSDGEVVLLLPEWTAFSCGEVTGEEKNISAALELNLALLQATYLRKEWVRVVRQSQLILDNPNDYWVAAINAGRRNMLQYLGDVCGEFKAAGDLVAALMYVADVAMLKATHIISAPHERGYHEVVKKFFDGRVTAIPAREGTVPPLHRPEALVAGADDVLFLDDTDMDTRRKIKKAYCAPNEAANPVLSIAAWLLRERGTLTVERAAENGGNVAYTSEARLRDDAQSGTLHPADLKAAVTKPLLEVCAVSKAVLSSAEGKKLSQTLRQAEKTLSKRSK

[8] = target: T4, Tyrosyl-tRNA synthetase, putative (Trypanosoma cruzi (strain CL Brener)); assay: Trypanosoma cruzi tyrosyl tRNA synthetase (TcYRS) SOP; type: functional; conditions: 30 µM
[9] = target: Chromo domain-containing protein 1 (Saccharomyces cerevisiae (strain ATCC 204508 / S288c) (Baker's yeast)) (UniProt P32657); assay: ScCHD-1 Enzyme Inhibition Assay; type: functional; conditions: 30 µM; also: in the data most compounds retested in dose-response had high values
Sequence of Chromo domain-containing protein 1 (Saccharomyces cerevisiae (strain ATCC 204508 / S288c) (Baker's yeast)) (P32657 whole entry, the tested form may be a part): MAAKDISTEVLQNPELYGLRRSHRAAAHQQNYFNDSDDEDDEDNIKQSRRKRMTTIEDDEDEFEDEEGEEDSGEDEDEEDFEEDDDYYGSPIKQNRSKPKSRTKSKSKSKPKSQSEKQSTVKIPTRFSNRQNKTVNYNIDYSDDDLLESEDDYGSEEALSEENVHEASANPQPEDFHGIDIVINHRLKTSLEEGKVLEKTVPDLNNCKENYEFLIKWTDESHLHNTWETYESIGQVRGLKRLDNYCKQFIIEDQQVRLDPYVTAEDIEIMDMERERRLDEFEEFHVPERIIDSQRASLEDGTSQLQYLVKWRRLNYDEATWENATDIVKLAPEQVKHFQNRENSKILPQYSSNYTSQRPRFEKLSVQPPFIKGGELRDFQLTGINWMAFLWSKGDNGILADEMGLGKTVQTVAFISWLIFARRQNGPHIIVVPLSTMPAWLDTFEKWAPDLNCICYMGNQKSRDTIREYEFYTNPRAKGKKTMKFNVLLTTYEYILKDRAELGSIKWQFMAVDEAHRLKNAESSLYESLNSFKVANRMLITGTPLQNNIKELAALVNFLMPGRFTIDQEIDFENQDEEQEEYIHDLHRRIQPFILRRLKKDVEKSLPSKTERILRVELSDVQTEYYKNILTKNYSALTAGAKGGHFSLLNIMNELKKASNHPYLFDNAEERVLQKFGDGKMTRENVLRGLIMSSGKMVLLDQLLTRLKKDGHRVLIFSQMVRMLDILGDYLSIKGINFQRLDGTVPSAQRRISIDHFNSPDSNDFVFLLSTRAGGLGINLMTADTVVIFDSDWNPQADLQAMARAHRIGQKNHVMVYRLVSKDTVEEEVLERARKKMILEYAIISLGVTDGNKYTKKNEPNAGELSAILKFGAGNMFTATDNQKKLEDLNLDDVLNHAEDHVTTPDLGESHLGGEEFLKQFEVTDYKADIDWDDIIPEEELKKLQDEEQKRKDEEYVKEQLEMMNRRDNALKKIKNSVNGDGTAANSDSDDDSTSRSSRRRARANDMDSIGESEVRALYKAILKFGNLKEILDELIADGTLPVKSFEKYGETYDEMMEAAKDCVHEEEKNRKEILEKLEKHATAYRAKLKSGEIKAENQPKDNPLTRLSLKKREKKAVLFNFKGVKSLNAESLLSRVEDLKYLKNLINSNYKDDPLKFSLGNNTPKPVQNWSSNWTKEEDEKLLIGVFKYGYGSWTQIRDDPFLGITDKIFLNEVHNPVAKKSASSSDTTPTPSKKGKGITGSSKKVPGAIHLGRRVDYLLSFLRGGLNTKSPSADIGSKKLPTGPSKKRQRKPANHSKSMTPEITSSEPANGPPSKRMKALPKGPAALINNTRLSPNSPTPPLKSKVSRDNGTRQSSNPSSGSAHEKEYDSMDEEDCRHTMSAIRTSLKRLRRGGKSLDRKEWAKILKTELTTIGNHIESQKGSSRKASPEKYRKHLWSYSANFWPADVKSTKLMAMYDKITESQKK

Sequence of Sialic acid-binding Ig-like lectin 9 (Homo sapiens) (Q9Y336 whole entry): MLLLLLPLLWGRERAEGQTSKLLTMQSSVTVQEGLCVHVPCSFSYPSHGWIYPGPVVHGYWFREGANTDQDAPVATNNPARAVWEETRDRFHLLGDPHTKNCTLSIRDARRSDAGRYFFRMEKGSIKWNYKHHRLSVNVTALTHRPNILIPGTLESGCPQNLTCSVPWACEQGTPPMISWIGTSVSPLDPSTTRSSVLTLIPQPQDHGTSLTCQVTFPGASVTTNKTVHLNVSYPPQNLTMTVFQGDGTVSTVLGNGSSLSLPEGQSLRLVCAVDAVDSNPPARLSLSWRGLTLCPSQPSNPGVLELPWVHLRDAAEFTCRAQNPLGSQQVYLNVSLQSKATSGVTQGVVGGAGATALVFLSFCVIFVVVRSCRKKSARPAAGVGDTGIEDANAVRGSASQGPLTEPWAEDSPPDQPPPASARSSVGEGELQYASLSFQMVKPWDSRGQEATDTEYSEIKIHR
Sequence of Protein translocase subunit SecA (Escherichia coli (strain K12)) (P10408 whole entry): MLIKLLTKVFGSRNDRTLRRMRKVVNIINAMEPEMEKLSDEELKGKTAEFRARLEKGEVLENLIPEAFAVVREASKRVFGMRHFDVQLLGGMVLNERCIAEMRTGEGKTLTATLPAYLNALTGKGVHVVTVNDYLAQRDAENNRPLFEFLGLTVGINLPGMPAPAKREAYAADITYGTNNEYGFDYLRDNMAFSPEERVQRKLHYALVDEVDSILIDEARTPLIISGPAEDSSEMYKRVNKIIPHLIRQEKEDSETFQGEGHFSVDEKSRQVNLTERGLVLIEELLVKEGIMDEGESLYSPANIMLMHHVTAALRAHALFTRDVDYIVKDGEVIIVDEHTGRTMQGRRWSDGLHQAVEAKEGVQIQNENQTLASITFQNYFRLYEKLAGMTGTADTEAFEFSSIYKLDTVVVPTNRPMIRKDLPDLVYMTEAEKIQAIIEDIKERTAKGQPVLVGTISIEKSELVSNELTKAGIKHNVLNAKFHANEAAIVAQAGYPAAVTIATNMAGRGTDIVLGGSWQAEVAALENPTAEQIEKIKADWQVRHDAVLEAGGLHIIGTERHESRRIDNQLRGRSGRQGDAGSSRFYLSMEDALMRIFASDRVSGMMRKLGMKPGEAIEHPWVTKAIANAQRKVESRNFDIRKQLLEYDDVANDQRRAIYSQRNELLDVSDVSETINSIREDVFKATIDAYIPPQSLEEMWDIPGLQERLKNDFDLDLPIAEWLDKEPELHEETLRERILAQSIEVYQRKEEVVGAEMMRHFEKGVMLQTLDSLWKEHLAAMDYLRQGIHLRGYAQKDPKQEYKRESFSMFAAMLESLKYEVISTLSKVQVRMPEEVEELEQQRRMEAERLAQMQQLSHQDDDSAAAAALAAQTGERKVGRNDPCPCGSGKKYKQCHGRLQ

Row | SMILES | Percent Effect [1] [%] | Percent Effect [2] [%] | Percent Effect [3] [%] | Percent Effect [4] [%] | Percent Effect (Trypanosoma cruzi) [%] | Percent Effect [5] [%] | Percent Effect [6] [%] | Percent Effect (Homo sapiens) [%] | Percent Effect [7] [%] | Percent Effect [8] [%] | Percent Effect [9] [%]
1 | CN(C)C(=O)N1C[C@H](Oc2ccccn2)[C@H]2OCCC[C@H]21 | 0.276 | 0 | 4.78 | 2.55 | -2.27 | 0.645 | 3.65 | -2.96 | 3.17 | 3.85 | -3.5
2 | CN1CCC(c2nnc(CN3CCC(O)CC3)n2C)CC1 | -3.38 | 8.22 | 6.23 | -1.15 | -1.76 | 1.82 | 8.87 | 1 | 4.3 | 15 | -4.74
3 | O=C(c1cc(=O)[nH]c(=O)[nH]1)N1CCCCC1c1ccc(F)cc1 (stereo not given) | 1.51 | 4.17 | 0.748 | -6.89 | -3.21 | 3.97 | 16.8 | -0.138 | 5.26 | 2.56 | -2.94
4 | O=C(NCC1CCOC1)c1csc(-c2cccc(Cl)c2)n1 (stereo not given) | -3.12 | 10.4 | 3.54 | -3.81 | -5.24 | 0.712 | 8.62 | 25.1 | 1.94 | 14.6 | -5.77
5 | CCn1cc(CN(C)S(=O)(=O)c2ccc(Cl)cc2)cn1 | -0.763 | 14.7 | 0.176 | -5.16 | -1.97 | -10 | 10.3 | 15 | 4.23 | 7.69 | -9.85
